Screening results deposited in PubChem BioAssay by several laboratories.
TPT1 inhibitor: inhibitors of Candida albicans tRNA 2'-phosphotransferase TPT1; recombinant caTPT1, FP RNA substrate dephosphorylation; inhibition, % at 5 µM; actives 0.81% (n = 300,000);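 active = inhibition above the mean of all tested compounds plus 3 SD, set per screening campaign, cut at about 24% in these data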;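 note: plate controls were DMSO alone for no effect and ferristatin control at 100 nM for full effect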
PHOSPHO1 block: PHOSPHO1 (human) inhibition. recombinant PHOSPHO1, absorbance phosphatase assay. actives 1.1% (n = 290,000). AID 1565. inhibition, % at 13.3 µM. Q8TCT1; in the data active = inhibition above about 60%
Target sequence (Q8TCT1 whole entry, looked up): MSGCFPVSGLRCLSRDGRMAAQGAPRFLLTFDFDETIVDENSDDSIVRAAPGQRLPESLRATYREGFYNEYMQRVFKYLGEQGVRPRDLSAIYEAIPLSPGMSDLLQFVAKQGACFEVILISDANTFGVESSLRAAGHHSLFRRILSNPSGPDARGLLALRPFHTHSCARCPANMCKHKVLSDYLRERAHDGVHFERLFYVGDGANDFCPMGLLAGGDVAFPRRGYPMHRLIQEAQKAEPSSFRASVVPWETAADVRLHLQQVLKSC
Platelet DG rel: modulates dense granule release in human platelets. actives 0.22% (n = 300,000). human platelet-rich plasma, SFLLRN dense granule ATP release, luminescence. inhibition, %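 (compounds screened at 7.5 µM in platelet-rich plasma)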. AID 1663;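 active = mean replicate score, as percent of positive control, at or above 50; inconclusive = mean below 50 but at least one replicate at or above 50; inactive = mean and every replicate below 50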
WT yeast gro inh: growth inhibition of WT yeast, mitochondrial fusion screen. mitochondrial fusion phenotypic screen, WT strain. inhibition, % at 10 µM. actives 2.1% (n = 190,000). AID 1362; in the data active = inhibition above about 58%; tested in S. cerevisiae
Rtt109 Vps75: inhibitors of Candida albicans Rtt109/Vps75 histone acetyltransferase. AID 540336. purified Rtt109/Vps75, ThioGlo CoA-SH fluorescence, 4 h. actives 0.16% (n = 330,000). inhibition, % at 34.9 µM. Q5AAJ8;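 active = inhibition of at least 50% in every replicate; inconclusive = best replicate reaches 50% inhibition but some replicates fall short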
Target sequence (Q5AAJ8 whole entry, looked up): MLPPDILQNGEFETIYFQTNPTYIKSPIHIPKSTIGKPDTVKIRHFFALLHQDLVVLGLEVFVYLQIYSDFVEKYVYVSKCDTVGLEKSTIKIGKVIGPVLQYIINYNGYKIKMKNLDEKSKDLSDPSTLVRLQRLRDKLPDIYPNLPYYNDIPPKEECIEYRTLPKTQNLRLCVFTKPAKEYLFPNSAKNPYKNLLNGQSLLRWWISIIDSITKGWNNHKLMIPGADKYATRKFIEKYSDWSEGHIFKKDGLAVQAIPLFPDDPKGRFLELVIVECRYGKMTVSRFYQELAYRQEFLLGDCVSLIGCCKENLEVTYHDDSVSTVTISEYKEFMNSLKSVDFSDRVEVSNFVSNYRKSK
SKKanGAS inh: inhibitors of SKKanGAS S. pyogenes growth in kanamycin (SK-promoter or general growth effect). BacTiter-Glo, 6 h. inhibition, % at 7.5 µM. actives 1.3% (n = 300,000). AID 1662;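 active = mean replicate score, as percent of positive control median, at least 50; inconclusive = mean below 50 but one replicate at or above 50; inactive = mean and every replicate below 50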;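 note: strain carries kanamycin resistance gene driven by streptokinase promoter and grows in 40 µg/ml kanamycin; loss of luminescence reflects streptokinase promoter inhibition or plain growth inhibition; 0% = median of DMSO wells and 100% = positive control at its reference dose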
* marks the source's active call; other numbers are inactive results; ? = inconclusive; nt = no result shown. Only some compounds are listed: those with a hit (about 3.9% of all), similar ones and a draw of the others.

SMILES | TPT1 inhibitor | PHOSPHO1 block | Platelet DG rel | WT yeast gro inh | Rtt109 Vps75 | SKKanGAS inh
CC(=O)/C(C#N)=C1\NC(=O)C(Cc2cc(Cl)ccc2Cl)S1 (centres undefined) | 0.3 | 36.8 | -3.1 | nt | 0.7 | 14.8
Cn1c(SCC(=O)N2CCOCC2)nnc1-c1cccc(NC(=O)c2ccccc2)c1 | 2.0 | 91.8* | -2.3 | 3.4 | 4.1 | -3.2
CC(C)Sc1cc(N2CCCC2)nc(-c2ccccc2)n1 | -1.6 | -5.9 | 6.3 | 30.2 | -3.8 | 68.6*
Cc1ccc2nc3c(cc(C(=O)NCCc4ccccc4)c(=N)n3CCN3CCOCC3)c(=O)n2c1 | 1.2 | 26.1 | 2.7 | nt | -74.9 | -1.8
Oc1ccc(/C=N/Nc2nc(N3CCCCCC3)nc(N3CCCCCC3)n2)c(O)c1 | -1.9 | -15.8 | -3.3 | 74.2* | nt | 111.5*
COc1ccc(/C=C2\OC(=O)c3c(OC)cccc32)cc1OC | -1.3 | 33.8 | 4.4 | 1.4 | -14.4 | 2.4
Cc1ccc(-c2cc(C(=O)N3CCCc4ccccc43)c3ccccc3n2)cc1 | 1.0 | 5.5 | 10.5 | -0.2 | 0.9 | 12.9
O=C(COC(=O)CCC(=O)N1CCOCC1)Nc1ccc(Br)cc1Br | nt | nt | nt | nt | 2.7 | nt
Cc1cc(C)c2sc(C)[n+](CCCS(=O)(=O)[O-])c2c1 | -3.6 | 48.8 | 4.5 | -2.5 | 90.1* | 2.6
CCOC(=O)C1=C(CSc2nc3c(cc2C#N)CN(C)CC3)OC(N)=C(C#N)C1c1ccccc1 (centres undefined) | 4.9 | 97.6* | 0.2 | 10.3 | -22.6 | 0.6
Cc1cc(=S)[nH]c2ccccc12 | 0.6 | 100.2* | 15.5 | -10.5 | 7.0 | 3.5
O=C(NNC(=S)NCc1ccco1)c1ccc(Cl)s1 | -5.5 | 102.6* | -1.0 | 3.2 | 4.3 | -7.8
CC1CC1C(=O)N1CCN(S(=O)(=O)c2cccc(F)c2)CC1 (centres undefined) | -0.5 | nt | 11.2 | nt | -5.9 | 18.8
O=C(Nc1nc(-c2ccccn2)cs1)c1cc(Cl)ccc1[N+](=O)[O-] | 0.3 | -98.5 | -4.0 | 69.7* | 3.0 | 95.0*
CC(C)C(=O)Nc1cc(S(=O)(=O)Nc2cccc(Cl)c2)ccc1Cl | 3.1 | -1.8 | -6.1 | 32.2 | -2.4 | -11.9
COc1cccc(NC(=O)CN(C)C(=O)c2ccc(Cl)c(S(=O)(=O)N3CCCCCC3)c2)c1 | nt | nt | nt | nt | 21.6 | nt
CCOC(=O)CSc1nnc(-c2ccccc2)o1 | 0.8 | -5.8 | 2.0 | 7.1 | 6.8 | -3.8
O=C(COc1ccc(Cl)cc1Cl)NCCC1=CCCCC1 | -2.3 | 18.3 | 0.0 | 65.8* | -1.2 | 13.1
COc1cc(CNC(=O)c2cc(C(=O)NCc3cc(OC)cc(OC)c3)n(C)n2)cc(OC)c1 | nt | nt | nt | nt | -3.4 | nt
CC(C)(C)NC(=O)CC1C[C@H](C(=O)N2CCCCC2)[C@@]2(CCc3ccccc3)c3[nH]c4ccccc4c3CCN2C1=O (some centres undefined) | nt | nt | nt | nt | 6.0 | nt
O=S(=O)(c1ccc(SCCO)nc1)N1CCOCC1 | nt | nt | nt | nt | 12.3 | nt
NCCCCC(N)c1cn([C@@H](CCC(=O)O)C(=O)N2CCNCC2)nn1 (some centres undefined) | -4.5 | nt | nt | nt | -10.1 | nt
Cc1ccc(/C=C/c2ccc3cccc(O)c3n2)s1 | 19.5 | 30.4 | -7.1 | nt | 1.5 | 76.0*
Cc1ccc(CNc2oc(-c3ccco3)nc2S(=O)(=O)c2ccccc2)cc1 | 1.4 | -16.5 | -4.8 | 63.2* | -0.3 | 2.0
C(=N\Nc1nc(N2CCCCCC2)nc(N2CCCCCC2)n1)/c1ccccc1 | -1.8 | 0.6 | 0.7 | 68.2* | 1.5 | 69.3*
SMILES | TPT1 inhibitor | PHOSPHO1 block | Platelet DG rel | WT yeast gro inh | Rtt109 Vps75 | SKKanGAS inh
O=C(Nc1ccc(N2CCOCC2)cc1)c1cc2ccccc2o1 | 3.3 | 19.9 | 8.1 | -10.3 | -7.1 | -11.9
COC(=O)c1ccc(OCC(=O)NC2CCCCCC2)cc1 | 1.3 | 62.6* | 0.0 | nt | -2.6 | -8.3
Cc1cccc2cc3c(N)c(C(=O)N4CCOCC4)sc3nc12 | 0.9 | -16.0 | 4.5 | 29.9 | 10.5 | -7.1
CCC1(c2ccccc2)NC(=S)N(c2ccc(C)c(C)c2)N1 (centres undefined) | -1.6 | 21.3 | -2.9 | 68.6* | 5.9 | 8.4
CC(=O)Nc1ccc(C(=O)Nc2nc(-c3ccccn3)cs2)cc1 | 4.1 | -64.9 | 3.2 | 7.2 | -6.7 | 5.7
COc1ccc(CC(=O)Nc2ccc(F)c(Cl)c2)cc1S(=O)(=O)N1CCOCC1 | nt | nt | nt | nt | 0.4 | nt
COCCN1CSC(=S)N(Cc2ccco2)C1 | 0.5 | 94.5* | -7.2 | 6.1 | -1.5 | 0.8
CSc1ccc(C2C(C#N)=C(N)Oc3c2ccc(=O)c2c(C)oc(C)c32)cc1 (centres undefined) | 39.8* | 14.1 | -2.9 | 6.6 | 6.5 | 35.3
CCCCn1nc(C(=O)N(C)CC(=O)Nc2ccc(F)c(F)c2F)ccc1=O | nt | nt | nt | nt | -0.8 | nt
Cn1c(=O)[nH]c(=O)c2c1nc(N1CCCC1)n2CCO | 1.3 | 29.0 | 3.6 | nt | 6.5 | -2.4
Cc1cccc(Cn2nc(-n3cccc3)c3c(C)cc(C)nc32)c1 | -3.3 | 20.3 | -1.7 | 61.9* | -1.4 | 54.9*
C=C1c2cc(C)ccc2NC(=O)N1c1ccc(C)cc1 | 0.2 | 73.3* | -26.9 | 19.0 | -7.3 | 4.1
CC(C)c1ccc(NC2CCCN(C(=O)CC3CCCC3)C2)cc1 (centres undefined) | 1.1 | 17.4 | -15.5 | nt | 2.2 | 12.0
O=C(Nc1ccc(Cl)cc1)Nc1nc(-c2sccc2Br)cs1 | -2.2 | 50.0 | -10.5 | 16.3 | -5.1 | 5.7
CCCCc1oc2ccccc2c1C(=O)c1cc(I)c(OCCN(CC)CC)c(I)c1 | -3.9 | nt | -3.4 | 97.8 | 45.3 | 106.4*
N[C@@H](Cc1cnc[nH]1)C(=O)Nc1ccc2ccccc2c1 | nt | nt | nt | nt | 9.4 | nt
COc1cc(N=c2ssnc2Cl)c(OC)cc1Cl | -3.7 | 91.3* | 5.5 | 6.0 | 6.8 | -0.2
COc1ccc(NS(=O)(=O)c2cc(C(=O)N(C)CCc3ccccn3)ccc2Cl)cc1 | nt | nt | nt | nt | -4.4 | nt
O=C(Cn1cnc2ccccc21)Nc1ccc2c(c1)OCCCO2 | nt | nt | nt | nt | -0.7 | nt
Cc1cc(C(C)(C)CC(C)(C)C)ccc1OCCOCC[N+](C)(C)Cc1ccccc1 | 2.3 | nt | nt | nt | 56.0* | nt
CCOC(=O)C1=C(c2ccccc2)N=c2s/c(=C\c3cccc(O)c3)c(=O)n2C1c1cccs1 (centres undefined) | 2.5 | -7.7 | 5.5 | 12.8 | 3.4 | 54.0*
Cc1ccc(C(=O)NC(=S)Nc2ccc(-c3ccc(CO)o3)cc2)cc1 | 4.0 | 0.6 | -5.3 | 0.1 | 5.6 | 60.7*
C=CCN([C@H](C(=O)OC)C(C)C)S(=O)(=O)CCNCc1ccccc1 | nt | nt | nt | nt | -3.5 | nt
NC(=O)C1CCN(C(=O)c2cc3ccccc3cc2O)CC1 | -0.7 | nt | 3.2 | nt | 2.4 | -1.6
CC(C)COc1ccc(C(=O)NNC(=O)c2ccc(=O)[nH]c2)cc1 | nt | nt | nt | nt | 7.4 | nt
